Hits are enriched below; roughly 1.6% of the tested compounds scored in any of these assays.
KCNQ2 pot: potentiators of rat KCNQ2 potassium channel. O88943. AID 2239. actives 0.54% (n = 310,000). B-score at 10 µM. CHO-K1 KCNQ2, FluxOR thallium flux fluorescence; stronger effect = higher value;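 active = fluorescence ratio B-score at least 3 SD of library B-scores, with initial fluorescence B-score within 3 of them, cut at about 5.3 in these data; same plate scores as AID 2156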;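 also: B-score of peak minus minimum over baseline fluorescence ratio after K+ and Tl+ stimulus; positive B-score means potentiation of KCNQ2 with more thallium influx and brighter signal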
KCNQ2 inh: inhibitors of rat KCNQ2 potassium channel. O88943. CHO-K1 KCNQ2, FluxOR thallium flux, 20 min; stronger effect = lower value. B-score at 10 µM. actives 1.1% (n = 310,000);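 active = fluorescence ratio B-score at most minus 3 library SDs, with starting brightness B-score within 2 library SDs, cut at about -5.5 in these data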
Kir21 conf inh: confirmation of mouse Kir2.1 potassium channel inhibitors. shares compounds with KCNQ2 pot. Kir2.1-expressing cells, FluxOR thallium flux fluorescence; stronger effect = lower value. Tl flux remaining, % of negative control (stronger effect = lower value), % at 10 µM. actives 41% (n = 2,300). AID 2032;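 active = Primary-screen hit whose thallium flux fell at least 3 control SD below untreated wells in both duplicates, with normal baseline fluorescence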;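 also: 0% = blank wells without stimulus and 100% = stimulated no-compound controls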
Target sequence (P35561 whole entry, looked up): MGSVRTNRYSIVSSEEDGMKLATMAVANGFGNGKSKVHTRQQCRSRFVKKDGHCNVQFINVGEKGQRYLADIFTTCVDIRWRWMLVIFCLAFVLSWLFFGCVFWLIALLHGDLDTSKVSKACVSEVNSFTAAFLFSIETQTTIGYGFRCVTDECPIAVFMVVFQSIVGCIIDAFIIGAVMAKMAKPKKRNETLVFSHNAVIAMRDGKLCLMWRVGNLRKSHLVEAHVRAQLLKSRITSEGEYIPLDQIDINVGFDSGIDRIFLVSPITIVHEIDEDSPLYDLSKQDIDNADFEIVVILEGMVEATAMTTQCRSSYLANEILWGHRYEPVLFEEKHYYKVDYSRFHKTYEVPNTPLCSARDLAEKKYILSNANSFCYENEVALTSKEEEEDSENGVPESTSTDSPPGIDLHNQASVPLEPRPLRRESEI
HEK293 ctr: parental HEK293 activity in Kir2.1 inhibitor counter-screen | shares compounds with KCNQ2 pot | parental HEK293 cells, FluxOR thallium flux fluorescence; 0% = unstimulated blank wells | actives 19% (n = 2,300) | FluxOR signal as % of negative control (100 = no effect), % at 10 µM | AID 2105;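 active = dye signal at least 3 control SD above or below untreated wells in both duplicates, raw fluorescence within 3, either direction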;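 also: percent is based on the flux ratio of peak minus minimum fluorescence over baseline F0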
CHO-K1 ctr: alters thallium flux in parental CHO-K1 cells, KCNQ2 counter-screen; shares compounds with KCNQ2 pot; FluxOR thallium flux fluorescence; zero = vehicle mean+3SD, 100% = vehicle-minus-blank window; activity increase over 3SD of controls, % at 10 µM; actives 43% (n = 1,200); AID 2282;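 active = signal rise of at least 3 SD above the untreated control mean, in both duplicate wells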;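 also: counter screen of KCNQ2 potentiator hits so any rise reflects channel-independent effects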
KCNQ1 sel pot: human KCNQ1 counter-target activity of KCNQ2 potentiators | shares compounds with KCNQ2 pot | CHO KCNQ1 stable, FluxOR thallium flux fluorescence; beyond 3SD, as % of vehicle-control signal | activation over 3SD threshold, % at 10 µM | actives 28% (n = 1,200) | AID 2283;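 active = fluorescence ratio rise of at least 3 SD of vehicle wells above their mean, in both replicate wells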;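 also: 0% = vehicle mean plus 3 SD and 100% = vehicle minus unstimulated blank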
KCNQ2 pot confirm: rat KCNQ2 channel potentiator confirmation | potentiation, less the hit threshold, % at 10 µM | CHO-KCNQ2 cells, FluxOR thallium flux fluorescence | actives 68% (n = 1,200) | AID 2287 | shares compounds with KCNQ2 pot;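 active = fluorescence ratio rising 3 SD or more over the vehicle control mean in both replicates, plus primary screen hit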;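 also: peak minus minimum thallium fluorescence divided by baseline after K/Tl stimulus; 0% = vehicle mean plus 3 SD and 100% = vehicle minus unstimulated blank difference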
Kir2-1 sel: tests whether KCNQ2 potentiators also affect mouse Kir2.1. actives 2% (n = 1,200). activity over 3SD threshold, % at 10 µM. AID 2345. HEK293 Kir2.1, FluxOR thallium flux fluorescence. shares compounds with KCNQ2 pot;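 active = fluorescence ratio rise of at least 3 SD above the vehicle-control mean, seen in both replicates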;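 also: 0% = vehicle mean plus 3 SD and 100% = vehicle minus no-stimulus blank window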
KCNQ2 W236L MoA: rat KCNQ2 W236L mutant potentiation by KCNQ2 potentiators | current increase over 3SD of negative controls (%), stronger effect = higher value, % at 25 µM | CHO KCNQ2-W236L, automated patch clamp current | actives 10% (n = 940) | AID 2558 | shares compounds with KCNQ2 pot;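 active = current increase at least 3 SD of the untreated controls above them in both duplicate recordings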
Numbers without * were called inactive; i = inactive; · = no result given.

SMILES | KCNQ2 pot | KCNQ2 inh | Kir21 conf inh | HEK293 ctr | others
Fc1ccc(CCNCc2ccc(Cl)c(Cl)c2)cc1 | · | i | 24%* | i
Cc1cccc(-n2c(O)c(C)c(=O)[nH]c2=S)c1 | 0.92 | i | · | ·
O=c1cccc2n1CC1CC2CN(Cc2cccc(Cl)c2Cl)C1 (stereo not drawn) | · | i | 38%* | i
CCn1c(C)c(C(=O)Nc2ccc(OC)cc2)c2cc(OC)ccc21 | 0.14 | i | · | ·
COc1ccc2ccccc2c1CNCCc1ccccc1 | · | i | 38%* | i
CC(C)c1ccccc1OCC(=O)N1CCCN(C)CC1 | · | i | · | ·
CCOC(=O)c1ccc(-[n+]2c(-c3ccccc3)cc(-c3ccccc3)cc2-c2ccccc2)cc1 | -8.5 | -8.5* | 39%* | i
O=C(c1ccc(F)cc1)N1CCC2(CC1)OCCO2 | · | i | · | ·
CCOc1cccc(=NC2CCCCC2)c2c(C)n(C)c(C)c12 | 2.6 | i | · | ·
COc1ccc(CN2CCCC(C(=O)c3cccc(Cl)c3)C2)cc1 (stereo not drawn) | · | i | 24%* | i
NC(=O)Nc1ccc(C(=O)OCC(=O)Nc2ccc(Cl)cc2C(=O)c2ccccc2)cc1 | · | i | · | ·
O=C(Cn1ncc2c3ccccc3n(Cc3cccc(Cl)c3)c2c1=O)N1CCC2(CC1)OCCO2 | 13* | i | i | i | CHO-K1 ctr=109*;KCNQ1 sel pot=-18;KCNQ2 pot confirm=58*;Kir2-1 sel=-28;KCNQ2 W236L MoA=i
CCN1C[C@]2(OC(=O)c3ccccc3NC(C)=O)CCC(OC)C34C5C[C@H]6C(OC)[C@]5(O)[C@](O)(C[C@@H]6OC)C(C[C@@H]32)[C@H]14 (stereo partly drawn) | 0.02 | i | · | ·
Cc1ccc(C)c(OCc2cc(C(=O)N3C[C@H]4C[C@@H](C3)c3cccc(=O)n3C4)no2)c1 | 1.4 | i | · | ·
FC(F)(F)c1cccc(C2NCc3ccccc3-n3cccc32)c1 (stereo not drawn) | · | i | · | ·
O=C1Nc2ccccc2/C1=C/c1cnc[nH]1 | 1.4 | i | · | ·
COC(=O)C1=CO[C@@H](C)[C@H]2CN3CC[C@]4(C(=O)Nc5ccccc54)[C@@H]3C[C@H]12 | 0.01 | i | · | ·
Oc1cccc2nc3ccccc3nc12 | 12* | i | i | i | CHO-K1 ctr=-14;KCNQ1 sel pot=-6;KCNQ2 pot confirm=7.1*;Kir2-1 sel=-35;KCNQ2 W236L MoA=i
CCOC(=O)c1c(NC(=O)c2c(N)n(CCCOC)c3nc4ccccc4nc23)sc2c1CCCC2 | 1.3 | i | · | ·
COc1cc(CN2CCCC(C(=O)c3sccc3C)C2)cc(OC)c1O (stereo not drawn) | 0.28 | i | · | ·
OC(CNCCc1c[nH]c2ccccc12)c1ccccc1 (stereo not drawn) | 0.48 | i | · | ·
CC1CCCCC1NC(=O)CNC(=S)N1CC2CC(C1)c1cccc(=O)n1C2 (stereo not drawn) | · | i | · | ·
Clc1cccc(CNCCc2ccc3c(c2)OCO3)c1 | · | i | · | ·
Cc1cc(C)c2c(ccc3cccc[n+]32)c1 | 0.05 | i | · | ·
COc1ccc(CNCCc2ccc3c(c2)OCO3)cc1Br | · | i | 16%* | i
SMILES | KCNQ2 pot | KCNQ2 inh | Kir21 conf inh | HEK293 ctr | others
CCCN(CC1CC1)CC(O)c1ccccc1 (stereo not drawn) | · | i | · | ·
Cc1[nH]c2ccc(OC(F)(F)F)cc2c1CCNCc1cccc([N+](=O)[O-])c1 | · | i | · | ·
Oc1ccc(C(=C(Cl)Cl)c2ccc(O)cc2)cc1 | 11* | i | 38%* | i | CHO-K1 ctr=47*;KCNQ1 sel pot=-7;KCNQ2 pot confirm=0.8*;Kir2-1 sel=-100;KCNQ2 W236L MoA=i
CCOC(=O)C1CCCN(c2ccc([N+](=O)[O-])c3nonc23)C1 (stereo not drawn) | · | i | · | ·
CCCCn1c(O)c(C(C)=NCCc2ccccc2)c(=O)[nH]c1=O | 0.51 | i | · | ·
COc1cccc(NP(=O)(Oc2ccccc2)Oc2ccccc2)c1 | · | i | · | ·
COc1ccc2c(c1)/C(=C/c1cnc[nH]1)C(=O)N2 | 6.8* | i | i | i | CHO-K1 ctr=-6;KCNQ1 sel pot=-17;KCNQ2 pot confirm=10*;Kir2-1 sel=-46;KCNQ2 W236L MoA=i
Cc1ccc(-n2nc(C)c3c2NC(=O)CSC3c2ccc3c(c2)OCO3)cc1 (stereo not drawn) | -5.6 | -5.6* | · | ·
CCc1ccc(CNCCc2ccc(F)cc2)cc1 | · | i | · | ·
CC(NCc1ccc(Cl)cc1)C(O)c1ccccc1 (stereo not drawn) | · | i | 22%* | 73%*
CCCCCc1nc2c(c(=O)c3ccccc3n2C)c(=O)n1C1CCCCCC1 | · | i | · | ·
CC/C(=C\C=C\[C@@H]1C=C[C@@H]2CCC[C@H]2[C@@H]1C(=O)c1ccc[nH]1)[C@@H]1O[C@@H]([C@@H](C)C(=O)O)CC[C@@H]1C | 28* | i | · | · | CHO-K1 ctr=-14;KCNQ1 sel pot=-19;KCNQ2 pot confirm=74*;Kir2-1 sel=-48;KCNQ2 W236L MoA=i
Cc1ccc(CN2CCN(Cc3ccccc3F)CC2)cc1 | 0.52 | i | 42%* | i
N#CC(C#N)=NNc1ccc(-n2ccc(C(F)(F)F)n2)cc1 | 4.8 | i | 60%* | 73%*
COc1ccc(Cl)cc1C(=O)C1CCCN(Cc2cnc(C)s2)C1 (stereo not drawn) | 0.03 | i | · | ·
O=C1NC(=O)C2(Cc3ccccc3N3CCCC32)C(=O)N1c1cccc(Cl)c1 (stereo not drawn) | · | i | · | ·
Cc1cc(C)c(N=Cc2c(O)[nH]c(=O)[nH]c2=O)c(C)c1 | 0.36 | i | · | ·
O=[N+]([O-])c1cc(-c2ccc([As](=O)(O)O)cc2)ccc1[As](=O)(O)O | 0.17 | i | · | ·
COC(=O)[C@@H](N)CCCN=C(N)N[N+](=O)[O-] | -6.4 | -6.4* | · | ·
CC(C)n1c(=O)c(C=Nc2ccc(S(N)(=O)=O)cc2)c(O)n(Cc2ccco2)c1=O | 1 | i | · | ·
CCN1CCN(Cc2ccc(C)cc2)CC1 | 1.3 | i | · | ·
CCn1nc(/C=C/c2ccccc2)nc2c(=O)n(C)c(=O)nc1-2 | 7.9* | i | i | i | CHO-K1 ctr=5.3*;KCNQ1 sel pot=-4;KCNQ2 pot confirm=3.5*;Kir2-1 sel=-22;KCNQ2 W236L MoA=i
COC(=O)C1=C(c2cc3ccccc3o2)C[C@@H]2CC[C@H]1N2C(=O)NCCO | · | i | · | ·
CN(C)CCOC(=O)c1cn(Cc2ccccc2)c2ccccc12 | · | i | 52%* | i
Cc1ccc2[nH]c(C)c(CCNCc3ccco3)c2c1 | 0.72 | i | · | ·
COc1ccc(-[n+]2c(-c3ccccc3)cc(-c3ccccc3)cc2-c2ccccc2)cc1 | -8.4 | -8.4* | 26%* | i
C=CCN(CC#CCOc1ccccc1OC)CC=C | 0.83 | i | · | ·
C=C1[C@H]2C[C@H]3[C@H]4N5C[C@]6(C)CCC[C@]47[C@H]([C@H]2O)[C@]3(C[C@]5(O)[C@H]67)[C@@H]1O | 1.2 | i | · | ·

Screens as filed in PubChem.
